# Results as given in the supplement of paper PMC13380429.
# Tested on: Vero E6 infected with SARS-CoV-2
# Assay: morphology score (similarity to uninfected cells); higher = more like uninfected cells
# Conditions: 24 h
row,Compound,morphology score
1,CC(C)[C@H](CO)Nc1nc(Nc2cccc(Cl)c2)c2ncn(C(C)C)c2n1 [purvalanol-A] (0.833333 µM),-0.028
2,CC[C@]1(O)C[C@H]2CN(CCc3c([nH]c4ccccc34)[C@@](C(=O)OC)(c3cc4c(cc3OC)N(C=O)[C@H]3[C@@](O)(C(=O)OC)[C@H](OC(C)=O)[C@]5(CC)C=CCN6CC[C@]43[C@@H]65)C2)C1 [Vincristine (sulfate)] (10 µM),-0.036
3,COC[C@H](C)Oc1cc(O[C@@H](C)Cc2ccccc2)cc(C(=O)Nc2ccc(C(=O)O)cn2)c1 (10 µM),-0.163

# Tested on: Vero E6 infected with SARS-CoV-2
# Assay: SARS-CoV-2 infection rate relative to infected DMSO; higher = more infection, active = 60 or less
# Conditions: 24 h
row,Compound,SARS-CoV-2 infection rate
1,C/C=C1\NC(=O)[C@H]2CSSCC/C=C/[C@H](CC(=O)N[C@H](C(C)C)C(=O)N2)OC(=O)[C@H](C(C)C)NC1=O [romidepsin] (10 µM),114% (inactive)
2,N=C1N[C@H]2[C@H](CS[C@H]2CCCCC(=O)O)N1 [2-iminobiotin] (10 µM),99% (inactive)
3,CO[C@@]1(NC(=O)CSC[C@@H](N)C(=O)O)C(=O)N2C(C(=O)O)=C(CSc3nnnn3C)CS[C@@H]21 [cefminox] (10 µM),115% (inactive)
4,C[N+](C)(C)NCCC(=O)O [meldonium] (10 µM),88.5% (inactive)
5,C[C@@H]1CN(Cc2ccc(F)cc2)CCN1C(=O)COc1ccc(Cl)cc1NC(N)=O (10 µM),112% (inactive)
6,CCOCc1nc2c(N)nc3ccccc3c2n1CC(C)(C)O [resiquimod] (10 µM),113% (inactive)
7,C[C@@H]1COCCN1c1cc(C2([S@](C)(=N)=O)CC2)nc(-c2ccnc3[nH]ccc23)n1 (0.833333 µM),90% (inactive)
